GLP-1R agonist = agonists of human GLP-1 receptor. P43220. HEK293 GLP-1R CRE-luciferase, luminescence, 4-6 h; cells express a hypersensitive GLP-1R form. Potency, µM (highest dose often 45.6 µM), for inactives: top-dose activation, usual class: activators. 380,000 compounds, 0.007% hits. AID 624172; further: potency means the concentration at half of the fitted maximal effect; % of control where 0% means no effect
GLS inhibitor = blocks human kidney-isoform glutaminase activity. O94925. GLS enzymatic activity, qHTS titration. Potency, µM (series often up to 45.5 µM), without a hit: top-dose activity change, negative = inhibition, usual class: inhibitors. 410,000 compounds, 0.21% hits; further: potency means the concentration at half of the fitted maximal effect; on the % scale 0 is the no-effect control and ±100 the full control effect
Target sequence (O94925 whole entry, looked up, canonical isoform): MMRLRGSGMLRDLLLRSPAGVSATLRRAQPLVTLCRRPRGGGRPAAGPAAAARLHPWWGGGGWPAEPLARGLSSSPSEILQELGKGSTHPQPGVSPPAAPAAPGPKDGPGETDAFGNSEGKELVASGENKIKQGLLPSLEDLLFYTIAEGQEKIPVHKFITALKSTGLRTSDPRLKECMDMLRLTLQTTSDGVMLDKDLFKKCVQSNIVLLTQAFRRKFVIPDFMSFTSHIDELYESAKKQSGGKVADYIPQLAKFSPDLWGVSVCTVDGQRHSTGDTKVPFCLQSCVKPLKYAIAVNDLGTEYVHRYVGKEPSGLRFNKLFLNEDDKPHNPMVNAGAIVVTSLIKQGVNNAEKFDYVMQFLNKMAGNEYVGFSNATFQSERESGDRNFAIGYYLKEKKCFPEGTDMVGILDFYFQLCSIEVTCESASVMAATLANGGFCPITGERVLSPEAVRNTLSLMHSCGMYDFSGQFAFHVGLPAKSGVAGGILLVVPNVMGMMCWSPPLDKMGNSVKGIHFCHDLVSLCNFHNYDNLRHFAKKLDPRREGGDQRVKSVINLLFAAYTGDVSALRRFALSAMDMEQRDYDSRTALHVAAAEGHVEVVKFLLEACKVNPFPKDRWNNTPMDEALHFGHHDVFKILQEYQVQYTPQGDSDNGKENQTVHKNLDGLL
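hKGA in 45 mM KH2PO4 (pH 8.2), 0.02% Tween-20 with compound, then 1mM L-Glutamine (stock as added) plus glutamate oxidase/HRP/Amplex red coupling mix. Fluorescence read initially and after 30 min at RT; signal change reflects glutamate formation.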
HEK293 tox = cytotoxic in the GLP-1 receptor inverse agonist counter-screen; Potency, µM (highest dose often 38.3 µM), without a hit: top-dose activity change, negative = inhibition, usual class: inhibitors; AID 624418; 410,000 compounds, 0.13% hits; HEK293 cAMP-luciferase reporter cells, luminescence, 24 h;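 further: loss of luciferase light is scored as toxicity; potency means the concentration at half of the fitted maximal effect; on the % scale 0 is the no-effect control and ±100 the full control effect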
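Compound-treated cells are incubated 24 hr at 37 deg C under 5% CO2 after a 12 hour attachment period, then luciferase detection reagent is added and luminescence is measured following 12 min at room temperature; lowered signal indicates toxicity.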
GLP1R inv ag = acts as inverse agonist at human GLP-1 receptor | P43220 | HEK293 GLP-1R CRE-luciferase, luminescence, 24 h; GLP-1R form is constitutively active | Potency, µM (titrated, usually from 38.3 µM), inactives show top-dose activity change, negative = inhibition, most hits filed as inhibitors | 410,000 compounds, 1.6% hits; further: potency means the concentration at half of the fitted maximal effect; on the % scale 0 is the no-effect control and ±100 the full control effect; nearly all actives have a fitted effect of over 55% in size
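GLP-1R inverse agonism mode: basal reporter luminescence in engineered HEK293 cells measured after one day of compound exposure at 37 deg C, with a 12 min room-temperature detection step.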
KCNH2 WT inh = blocks the wildtype human KCNH2 potassium channel; 340,000 compounds, 0.37% hits; activity change, % at 1.84 µM; Q12809; U2OS, BacMam KCNH2, thallium flux FluxOr; active compounds read low;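 active means maximum activity change below -70%; inconclusive means maximum activity change between -70% and -50%; inactive means maximum activity change above -50%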; further: on the % scale 0 is the no-effect control and ±100 the full control effect
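U2OS cells were transduced with wild-type KCNH2 virus (2.03 x 10^8 / mL) for 4 h at room temperature, then cultured overnight at 37 C. Thallium flux was read with FluxOr dye. Rate constants were normalized to DMSO controls.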
KCNH2 3.1 block = KCNH2 3.1 (human) potassium channel inhibition; activity change, % (tested at about 1.8 µM); U2OS KCNH2 3.1, thallium flux FluxOr; active compounds read low; 340,000 compounds, 0.95% hits; AID 720553;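 active means maximum activity change below -70%; inconclusive means maximum activity change from -70% to -50%; inactive means maximum activity change above -50%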;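 further: thallium influx rate constant from kinetic fluorescence after stimulation buffer; on the % scale 0 is the no-effect control and ±100 the full control effect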
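Measured as rate of thallium-driven FluxOr signal in transduced U2OS cells carrying the 3.1 channel, read kinetically for 2 min upon stimulation; values are rate constants scaled to DMSO control wells.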
* marks the source's active call; other numbers are inactive results; ? = inconclusive; / = not tested or not shown; [ ] = another dose, or the depositor's remark. Sampled rows, rich in hits. Any-hit rate of the full collection: about 2.8%. Unless noted, the call rests on the fitted dose curve; in most records, active means well fitted curve in the direction sought with a large enough effect; inconclusive means small, poorly fitted or top-dose-only effect, or another doubt; inactive means no such curve, though single readings can be large; an effect the other way counts as inactive or inconclusive.

SMILES	GLP-1R agonist	GLS inhibitor	HEK293 tox	GLP1R inv ag	KCNH2 WT inh	KCNH2 3.1 block
O=C(NCCc1ccccc1)C1CCCN(c2nc3ccccc3s2)C1 (centres undefined)	8%	-5%	-7%	10µM*	2	-8
CCCCn1cnc2c(SCc3ccc([N+](=O)[O-])cc3)nc(N)nc21	10%	10%	-9%	35%	14	-85*
O=C(CSc1nnc(CNC(=O)c2cccs2)o1)Nc1ccc(Cl)cc1	3%	-1%	-18%	7%	-3	-17
Cc1c(C(=O)OC(C)C)sc(NC(=O)C2c3ccccc3Oc3ccccc32)c1C(=O)OC(C)C	/	-7%	12%	8.9µM*	/	/
CC(C)(C)n1nnnc1C(c1ccc(C(F)(F)F)cc1)N(Cc1ccccc1)Cc1ccco1 (centres undefined)	-8%	-7%	4%	5.6µM*	8	-16
O=S(=O)(NCc1c(Cl)cccc1Oc1ccccc1)c1ccccc1	5%	-12%	24%	10µM*	2	-38
O=C(NNc1cc(C(F)(F)F)ccc1Cl)c1ccc(=O)[nH]c1	9%	-1%	-8%	3.5µM*	4	-3
CC(C)Oc1ccc(CNC(=O)c2ccc3c(c2)nc2n3CCOC2)cc1	/	-4%	-4%	19%	/	/
COc1ccc(C(=O)Oc2c(Sc3ccc(C)cc3)c(C)nn2C(C)(C)C)c(OC)c1	/	13%	-6%	?	/	/
COc1cc(N)c(Cl)cc1C(=O)OC(C)C(=O)Nc1cccc(S(=O)(=O)N2CCOCC2)c1 (centres undefined)	7%	6%	-9%	8%	0	7
O=C(COC(=O)c1ccc(Cl)c(S(=O)(=O)N2CCN(c3ccc(F)cc3)CC2)c1)Nc1cccc(Cl)c1	-1%	-3%	4%	5%	-16	-82*
CCOC(=O)N1CCN(S(=O)(=O)c2cc([N+](=O)[O-])ccc2C)CC1	-3%	1%	-11%	18%	22	8
CCOC(=O)c1cccc(NC(=O)c2ccc3nc(Cc4ccccc4)oc3c2)c1	/	-1%	-25%	?	/	/
COC(=O)[C@@]12C[C@@H](CC(=O)NCCCCc3ccccc3)C(=O)N(Cc3ccco3)C1=CCC(C)(C)C2	/	/	-11%	10µM*	/	/
COC(=O)c1sc2nc(C)cc(C)c2c1N	7%	8%	30%	85%	0	4
COc1ccc(CNC(=O)Cc2ccc(NC(=O)N3CCSc4ncccc43)cc2)cc1	/	-1%	2%	2%	/	/
Cc1ccnc(NC(=O)c2cc(-c3ccc(Cl)s3)nc3ccccc23)c1	6%	-7%	4%	7.9µM*	-4	-11
CCOc1cc2nc(-c3ccc(OC)c(OC)c3)nc(NCCCN3CCOCC3)c2cc1OC	0%	2%	?	-30%	-93*	8
COc1cc(CCc2ccccc2)c(C(=O)O)c(O)c1CC=C(C)C	-1%	19%	-11%	10µM*	5	-1
CC(=O)N1CCN(c2ccccc2NC(=O)c2cc(Br)ccc2Cl)CC1	-2%	1%	-1%	6%	-1	-19
COCCNC(=O)c1ccc(-c2csc(C)n2)cc1	1%	-1%	5%	9%	-1	-3
O=C(CCN1C(=O)c2ccccc2C1=O)NC(=S)Nc1cccc(Cl)c1	2%	15%	1%	-14%	-6	-72*
COc1ccc(C2/C=C\CN(C(=O)C3CCCC3)[C@H](Cc3ccccc3)C(=O)N2Cc2ccc(F)cc2)cc1 (some centres undefined)	-3%	4%	6%	4.5µM*	8	-29
Cc1ccc(-c2nc(-c3ccccn3)no2)cc1Cl	-6%	3%	-4%	1.6µM*	-12	1
Cc1cc(Nc2cccc(C(F)(F)F)c2)nc2ccc(NC(=O)Cc3ccc(Cl)cc3)cc12	-4%	-6%	-14%	?	/	/
SMILES	GLP-1R agonist	GLS inhibitor	HEK293 tox	GLP1R inv ag	KCNH2 WT inh	KCNH2 3.1 block
CN1CCN(CC(=O)Nc2nc(-c3ccccc3)cs2)CC1	0%	5%	6%	?	-3	-16
Cc1ccc(S(=O)(=O)N2CCN(C(=O)COC(=O)c3ccc(Cl)nc3)CC2)c(C)c1	-7%	0%	1%	-10%	-162*	-18
O=C(CC1(O)C(=O)N(CCc2ccccc2)c2ccc(Br)cc21)c1ccccc1 (centres undefined)	2%	5%	-7%	?	/	/
Cc1ccsc1CCN1C(=O)N(c2ccccc2)C(=O)C1CC(=O)Nc1ccc(Cl)cc1 (centres undefined)	/	-1%	-21%	10µM*	/	/
Cc1nc(SCC(=O)Nc2cccc(Cl)c2)n[nH]1	-1%	3%	-4%	2%	1	0
CCOc1ccc(NC(=O)c2nc(S(=O)(=O)Cc3ccccc3F)ncc2Cl)cc1	/	-4%	?	11µM*	/	/
COc1ccc(N(C(=O)c2cc(OC)c(OC)c(OC)c2)S(=O)(=O)c2ccc(C)cc2)cc1	/	6%	0%	?	/	/
CN(C)C1=NC[C@H](Cc2ccccc2)N1CCCC1CCCCC1	4%	-2%	-27%	50%	-44	?
Cc1ccc2cc(C)c(SCC(=O)Nc3ccc(S(=O)(=O)N4CCCC4)cc3)nc2c1	12%	11%	-2%	-29%	-12	-100*
COc1cccc(-c2ccc(NC(=O)C3CCCN(Cc4ccco4)C3)cc2)c1 (centres undefined)	14%	-5%	-27%	?	6	-6
CCN1CCN(C(=O)/C(=C/c2cccs2)NC(=O)c2ccc(C)c(C)c2)CC1	0%	13%	-8%	-25%	-100*	12
CC(NC(=O)CN(C)Cc1nc2ccccc2c(=O)[nH]1)c1ccccc1 (centres undefined)	-2%	5%	-1%	22%	2	6
CCOC(=O)c1[nH]c(C)c(C(=O)N2CCc3c([nH]c4ccccc34)C2c2ccccn2)c1C (centres undefined)	7%	17%	-19%	11µM*	-5	4
O=C(CSc1nc(-c2ccco2)cc(C(F)(F)F)n1)Nc1ccc2c(c1)OCO2	-7%	0%	?	?	4	-13
Cc1ccc(-c2nn(C)c(=O)c3ccccc23)cc1CNC(=O)NC1CCCCC1	-1%	0%	-7%	9%	-142*	-166*
CC1(C(=O)Nc2cccc(C(F)(F)F)c2)Cc2c(-c3cccc(C(F)(F)F)c3)ccnc2O1 (centres undefined)	-2%	-9%	-17%	?	/	/
CN1C(C(=O)NCc2ccc(OC(F)(F)F)cc2)CC2Cn3c(nc4cc(Cl)c(Cl)cc43)C21 (centres undefined)	-3%	10%	3%	-17%	?	-79*
Cc1ccc(C(=O)OCC(=O)NCc2cccc(Cl)c2)cc1S(=O)(=O)N1CCCCC1	7%	2%	2%	5µM*	18	1
OC(COCC1COc2ccccc2O1)CN1CCc2ccccc2C1 (centres undefined)	-4%	11%	-15%	10µM*	17	-14
Cc1ccc(S(=O)(=O)N2CCCCC2)cc1NC(=O)Cn1ccsc1=N	-1%	-2%	-5%	?	11	-12
